# From ChEMBL document CHEMBL4649997, “Data for probe TP-472” (2021)
# Assays:
# [1] = target: Bromodomain-containing protein 4 (Homo sapiens) (UniProt O60885); details: Compound concentration 10.0 uM, Protein concentration 2.0 uM
# [2] = target: T1, Transcription intermediary factor 1-alpha (Homo sapiens) (UniProt O15164); details: Compound concentration 10.0 uM, Protein concentration 2.0 uM
# T1 sequence (whole entry): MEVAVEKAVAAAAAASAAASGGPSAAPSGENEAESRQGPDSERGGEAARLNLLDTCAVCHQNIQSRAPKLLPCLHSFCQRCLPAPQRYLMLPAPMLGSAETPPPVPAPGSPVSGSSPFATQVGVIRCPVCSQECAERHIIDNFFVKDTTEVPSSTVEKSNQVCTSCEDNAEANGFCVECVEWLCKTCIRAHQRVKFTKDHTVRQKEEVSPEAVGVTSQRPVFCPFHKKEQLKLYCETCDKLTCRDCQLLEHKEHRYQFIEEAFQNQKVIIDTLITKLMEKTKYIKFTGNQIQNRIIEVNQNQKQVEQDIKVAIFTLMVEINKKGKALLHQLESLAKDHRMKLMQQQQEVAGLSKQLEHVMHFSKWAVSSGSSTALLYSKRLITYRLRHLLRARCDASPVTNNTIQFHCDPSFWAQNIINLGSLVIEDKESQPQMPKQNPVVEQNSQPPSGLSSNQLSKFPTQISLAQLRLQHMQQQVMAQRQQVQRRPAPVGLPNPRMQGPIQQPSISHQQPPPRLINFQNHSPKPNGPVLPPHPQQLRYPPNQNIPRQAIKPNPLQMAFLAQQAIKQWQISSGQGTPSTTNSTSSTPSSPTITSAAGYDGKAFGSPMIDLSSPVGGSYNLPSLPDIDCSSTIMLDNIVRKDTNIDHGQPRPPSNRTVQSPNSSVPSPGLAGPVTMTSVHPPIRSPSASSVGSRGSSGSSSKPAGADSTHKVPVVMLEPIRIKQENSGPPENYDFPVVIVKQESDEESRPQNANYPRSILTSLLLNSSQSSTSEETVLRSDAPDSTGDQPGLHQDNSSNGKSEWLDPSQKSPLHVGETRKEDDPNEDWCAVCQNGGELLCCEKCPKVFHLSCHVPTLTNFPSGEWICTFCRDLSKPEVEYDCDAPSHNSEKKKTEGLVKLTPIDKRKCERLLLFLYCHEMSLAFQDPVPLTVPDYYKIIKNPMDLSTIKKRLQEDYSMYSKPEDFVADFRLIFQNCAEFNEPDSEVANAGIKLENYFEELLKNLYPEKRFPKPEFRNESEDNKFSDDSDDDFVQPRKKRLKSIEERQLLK
structure (smiles),measurement,setting,value
CC(=O)c1cc(-c2cc(C(=O)NC3CC3)ccc2C)c2ncccn12,ΔTm,[1],0.28 °C
same,ΔTm,[2],0.37 °C
